Screen size: about 320,000 compounds; about 2,100 (0.66%) were called active. Roughly 53% stayed inconclusive and do not appear here. Calls follow the shape of the dose curve; as a rule, active = well fitted inhibition curve with a large enough effect in the signal ratio, with a control signal flat (not every such curve was filed as active); inconclusive = small, poorly fitted or top-dose-only effect, or effect the other way, or a change in a side signal; inactive = flat fitted curve, though single readings scatter; the % refers to the signal ratio. For the sample, actives were picked, then their nearest neighbours and some compounds at random.
Potency is read from the fitted curve at half-maximal effect.

A short description of this assay: qHTS Assay for Lipid Storage Modulators in Drosophila S3 Cells.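 As to cell number change: cells counted by Cell Tracker Red CMTPX staining in the red channel.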 As to lipid storage change, negative = inhibition: % is scaled to controls: 0 for no effect and ±100 for the full control effect. The note with it: BODIPY lipid droplet fluorescence, 18-24 h, cells fed with added oleic acid; cell number change: measured here: cell count max response; series mostly up to 46.1 µM; lipid storage change, negative = inhibition: at the top concentration. The method in brief:
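Drosophila S3 cells got compounds at several concentrations plus oleic acid (400 uM solution). Laser-scanning cytometry with 488 nm excitation read lipid droplets at 500-530 nm and cells at 575-640 nm. Percent activity was relative to 20 uM Triacsin C.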
(Quantitative high-throughput screening tests each substance at several concentrations.)
Regarding `O=C(CCCCCNC(=O)c1ccccc1)N/N=C/c1ccc(O)cc1O`, the “lipid storage change, negative = inhibition” value was -5.27% (inactive) and the cell number change was 1.3%.
For `COc1ccc(CN(CC(=O)NCc2ccccc2)C(=O)c2csnn2)cc1`, in that order: 12.1% (inactive) and 1.68%.
With `Cc1cnc(C(=O)N2CCCC(C(=O)c3cccc(OC(C)C)c3)C2)cn1` (centres undefined), the “lipid storage change, negative = inhibition” value is 2.98% (inactive) and the cell number change worked out at -12.5%.
Consider `CC(=O)NCCC(=O)Nc1nc(-c2cccs2)c(-c2cccs2)s1`, for which the “lipid storage change, negative = inhibition” value is 11.3% (inactive) and the cell number change was 13.4%.
For `O=c1[nH]ncc(N2CCN(Cc3ccccc3)CC2)c1Cl`, in that order: 13.6% (inactive) and 12.7%.
Turning to `COc1cc(C(=O)NCCOc2ccccc2)cc(OC)c1OC`, the “lipid storage change, negative = inhibition” value was 1.93% (inactive) and the cell number change is -10.6%.
Taken in the same sequence, the figures for `CN1CCC(N(C)C(=S)NC(=O)C23CC4CC(CC(C4)C2)C3)CC1` were -6.23% (inactive) and -1.68%.
For `Cc1nc(-c2ccccc2)sc1-c1nc(-c2ccncc2)ncc1S(=O)(=O)c1ccccc1`, in that order: -6.13% (inactive) and 12.5%.
Taken in the same sequence, the figures for `O=C(NC1CCCC1)C(c1ccc(Cl)cc1)N(C(=O)c1csnn1)C1CC1` (centres undefined) were -21.7% (inactive) and 12.1%.
As to `CCOCCCNC(=O)CCC(=O)NNc1nc2ccccc2c2nc(-c3ccccc3)nn12`, the “lipid storage change, negative = inhibition” value was 2.08% (inactive) and the cell number change turned out to be -6.89%.
Take `Cc1cc(NS(=O)(=O)c2ccc(NC(=O)COc3ccc(Br)cc3)cc2)nc(C)n1`: the Potency is 18.4 µM (active).
Take `COC(=O)C1CCN(Cc2cc(=O)oc3cc(C)c(Cl)cc23)CC1`: the “lipid storage change, negative = inhibition” value is 11.8% (inactive) and the cell number change is 14.6%.
In the case of `O=C(c1ccccc1)N1CN2CN(C(=O)c3ccccc3)CC([N+](=O)[O-])(C2)C1`, the “lipid storage change, negative = inhibition” value is 9.02% (inactive) and the cell number change was found to be 6.5%.
For `CN1CCN(C(c2ccccc2)c2ccccc2)CC1`, in that order: -13.1% (inactive) and 2.24%.
On to `O=C(CSc1nncs1)Nc1ccc(Cl)cn1`, for which the “lipid storage change, negative = inhibition” value is -2.98% (inactive) and the cell number change was -5.79%.
Taken in the same sequence, the figures for `Cc1ccccc1N(CC(=O)NCc1ccco1)C(=O)CCC(=O)Nc1nccs1` were 20.4% (inactive) and 7.88%.
For the molecule `Cn1c(=O)c(Nc2ccc(O)cc2)c2c3c(cccc31)C(=O)c1ccccc1-2`, the “lipid storage change, negative = inhibition” value is 2.84% (inactive) and the cell number change was 4.29%.
As to `COC(=O)c1cccc(NC(=O)C(C)(C)C)c1`, the result was inactive and the cell number change was determined as -0.276%.
Turning to `COc1ccccc1/C=C/C(=O)Nc1cccnc1`, the Potency is 5.8 µM (active) and the cell number change was -14.6%.
On to `O=C(Nc1ccc(N2CCCC2)c(Cl)c1)c1ccco1`, for which the “lipid storage change, negative = inhibition” value is 15.6% (inactive) and the cell number change was -15.9%.
For `CN(C)S(=O)(=O)c1ccc(NC=C(C#N)C#N)cc1`, in that order: -23.2% (inactive) and -16.2%.
`COCCCNC(=O)CN(c1cccc(Cl)c1)S(C)(=O)=O`: the molecule was classed as inactive and the cell number change is -7.55%.
On to `NC(=O)c1ccc(Oc2ccc(Cl)cc2)c([N+](=O)[O-])c1`, for which the “lipid storage change, negative = inhibition” value was -2.44% (inactive) and the cell number change is 18.1%.
Turning to `CCOc1ccc(-c2ccc(/C=C3/C(=N)N4C=CSC4=NC3=O)o2)c([N+](=O)[O-])c1`, the result was inactive and the cell number change is 4.83%.
Consider `COc1ccc(NC(=S)NC(=O)C2CCC2)cc1`, for which the “lipid storage change, negative = inhibition” value is 15.8% (inactive) and the cell number change was -5.57%.
With `CCn1c(CSCc2ccc(F)cc2)nnc1SCC(=O)NCc1ccccc1`, the call was inactive.
For the molecule `CCC(NS(=O)(=O)c1cccs1)c1ccc(C)cc1` (centres undefined), the Potency is 0.164 µM (active) and the cell number change was 13.3%.
As for `Cc1noc(C)c1COc1ccc(C(=O)NNC(=O)c2ccccc2)cc1`, the molecule was classed as inactive and the cell number change is 2.9%.
Regarding `COC(=O)c1ccc(Cl)c(NC(=O)CN2CCN(C)CC2)c1`, the Potency is 25.9 µM (active) and the cell number change was determined as -16%.
In the case of `CC(=O)c1ccc([N+](=O)[O-])c(CS(=O)(=O)c2ccc(Cl)cc2)c1`, the “lipid storage change, negative = inhibition” value was 13% (inactive) and the cell number change was 12.3%.
For `CNC(=S)N(Cc1cc2ccc(OC)cc2[nH]c1=O)CC1CCCO1` (centres undefined), the “lipid storage change, negative = inhibition” value was -12.6% (inactive) and the cell number change is -8.74%.
For `CCOc1ccc(NC(=O)c2ccco2)cc1S(=O)(=O)N1CCCC1`, in that order: 19.1% (inactive) and 3.85%.
In the case of `CCC(OC(=O)c1cccs1)C(=O)NCc1ccc(C)cc1` (centres undefined), the “lipid storage change, negative = inhibition” value is -3.65% (inactive) and the cell number change was -0.108%.
With `COc1ccc2c(c1OC)C(=O)NC(C)=C(C(=O)OC(C)(C)C)C2O` (centres undefined), the Potency was 14.6 µM (active) and the cell number change was 0.147%.
Take `COc1ccc(NC(=O)Cn2ccc3c(OC)cccc3c2=O)cc1`: the “lipid storage change, negative = inhibition” value is 0.623% (inactive) and the cell number change was determined as 0.407%.
Taken in the same sequence, the figures for `COc1cc(C(=O)NC2CC(C)(C)Cc3c2cnn3-c2ccccc2)cc(OC)c1OC` (centres undefined) were 6.07% (inactive) and 9.79%.
For `N#Cc1ccc(C(=O)OCCCc2cc3ccccc3c(=O)o2)cc1`, the “lipid storage change, negative = inhibition” value is 9.51% (inactive) and the cell number change is 18%.
For `c1cncc(CNc2ncnc3sccc23)c1`, in that order: -0.833% (inactive) and -4.09%.
As to `COc1ccc(NC(=O)CCNC(=O)c2ccc([N+](=O)[O-])cc2)cc1S(=O)(=O)N1CCOCC1`, the “lipid storage change, negative = inhibition” value was -6.84% (inactive) and the cell number change was -1.49%.
`O=C(COC(=O)c1ccc(NS(=O)(=O)c2ccc(F)c(F)c2)cc1)NCC1CCCO1` (centres undefined): the outcome was inactive and the cell number change came out at 10.2%.
For the molecule `COc1ccc(CC(=O)N(C)Cc2ccc(Cl)cc2)cc1S(=O)(=O)N1CCOCC1`, the outcome was inactive.
With `O=C(COC(=O)/C=C/c1cccc(F)c1)Nc1ncccn1`, the “lipid storage change, negative = inhibition” value was -1.2% (inactive) and the cell number change is -0.367%.
For `CCCCS(=O)(=O)N1CCC(C(=O)NCC2CCCO2)CC1` (centres undefined), in that order: 0.205% (inactive) and 5.96%.
As for `CSc1nsc(SCC(=O)Nc2ccc(Cl)c(C(=O)O)c2)n1`, the Potency is 1.46 µM (active) and the cell number change was 6.94%.
Take `N#Cc1c(OCC(=O)c2ccccc2)nc2c(c1-c1ccco1)CCc1ccccc1-2`: the Potency is 8.2 µM (active) and the cell number change is -13%.
In the case of `CCN1CCN(C(=O)CNC(=O)c2nn(-c3ccc(OC)cc3)c(=O)c3ccccc23)CC1`, the outcome was inactive and the cell number change came to 8.11%.
